The values that follow come from PubChem BioAssay AID493170 (National Center for Advancing Translational Sciences (NCATS), 2011).

Inconclusive results are not listed. A call without a number means that no potency is given here. Active and inactive are the calls of the source. Calls follow the shape of the dose curve; as a rule, active = well fitted inhibition curve with a large enough effect; inconclusive = small, poorly fitted or top-dose-only effect, or effect the other way; inactive = flat fitted curve, though single readings scatter.
Potency is read from the fitted curve at half-maximal effect.

The target of this assay is Ubiquitin carboxyl-terminal hydrolase 2 (Homo sapiens) (UniProt O75604). Put plainly: Ub-rhodamine 110 based assay for inhibitors Ubiquitin-specific Protease USP2a. Also: nearly all actives have a fitted effect of over 50% in size. The note with it: USP2a Ub-rhodamine110 cleavage, fluorescence; series mostly up to 38.3 µM. An outline of the steps: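 5 nM USP2a preincubated with compounds for 30 min at RT in 20 mM Tris-HCl pH 8.0, 2 mM CaCl2, 2 mM beta-mercaptoethanol, 0.05% CHAPS. Cleavage of 150 nM Ub-rhodamine 110 read kinetically (Ex 485/Em 531) for 7 min.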
Sequence of Ubiquitin carboxyl-terminal hydrolase 2 (Homo sapiens) (O75604 whole entry, looked up): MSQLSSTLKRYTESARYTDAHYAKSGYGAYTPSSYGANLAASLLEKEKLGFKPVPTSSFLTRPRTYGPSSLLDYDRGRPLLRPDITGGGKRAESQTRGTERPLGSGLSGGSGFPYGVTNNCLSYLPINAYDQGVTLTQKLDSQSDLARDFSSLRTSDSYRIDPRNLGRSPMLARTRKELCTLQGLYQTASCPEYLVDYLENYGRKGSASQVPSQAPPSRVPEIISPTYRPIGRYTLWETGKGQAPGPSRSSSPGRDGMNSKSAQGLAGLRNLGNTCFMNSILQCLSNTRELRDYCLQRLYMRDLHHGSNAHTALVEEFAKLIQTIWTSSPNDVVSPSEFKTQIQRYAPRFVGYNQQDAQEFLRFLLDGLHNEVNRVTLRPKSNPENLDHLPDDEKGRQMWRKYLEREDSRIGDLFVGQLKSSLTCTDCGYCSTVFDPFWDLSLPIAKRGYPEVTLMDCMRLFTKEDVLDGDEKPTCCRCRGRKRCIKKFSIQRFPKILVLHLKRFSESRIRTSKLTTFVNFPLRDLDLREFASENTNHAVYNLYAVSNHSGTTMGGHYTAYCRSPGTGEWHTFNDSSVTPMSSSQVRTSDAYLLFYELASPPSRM
Regarding `Cc1ccc2c(c1)c1c3n2CCN(C(=O)Cn2c(-c4ccccc4)noc2=O)C3CCC1` (stereo unspecified), the Potency entry was “inactive”.
For the molecule `CCOC(=O)c1c(C)c(C(=O)O)n(C)c1C`, the Potency entry is “inactive”.
For `O=C(Nc1nc(-c2ccco2)c(-c2ccco2)s1)c1ccc(F)cc1F` the value was 10 µM (active).
For the molecule `O=C(NCc1ccccc1)C1CCC1`, the Potency result was “inactive”.
For `CCCOC(=O)CCCCC1SCC(NC(=O)OC)C1NC(=O)OC` (stereo unspecified) the value was “inactive”; for `COc1ccc(-n2c(=S)[nH]c3cc(C(=O)Nc4cc(OC)c(OC)c(OC)c4)ccc3c2=O)c(OC)c1`, “inactive”.
As for `Cc1ccc(S(=O)(=O)Nc2ccccc2C(=O)Nc2nc(-c3ccc(F)cc3)cs2)cc1`, the figure is 7.08 µM (active).
As for `O=C(O[C@@H]1OC2COC(=O)c3cc(O)c(O)c(O)c3-c3c(cc(O)c(O)c3O)C(=O)O[C@@H]([C@H]1O)[C@@H]2O)c1cc(O)c(O)c(O)c1`, the figure is 3.16 µM (active).
Turning to `O=C(c1ccco1)N1CCN(C(c2cccs2)c2sc3ncnn3c2O)CC1` (stereo unspecified), the Potency entry is “inactive”.
As for `CCOC(=O)c1c(C)[nH]c(C(=O)COC(=O)CSC)c1C`, the entry is “inactive”; as for `COc1ccc(OCC(=O)Nc2ccccc2OC)cc1`, “inactive”.
For `Cc1ccc(C2=N/C(=C\c3c(C)nn(-c4ccccc4)c3N3CCCC3)C(=O)O2)cc1` the value was “inactive”; for `O=C(N/N=C/c1cc(Cl)c(O)c(Cl)c1)c1cc2c(ccc3ccccc32)o1`, 11.2 µM (active); for `CC1=C(C(=O)OC(C)C)C(C)C(C(=O)OC(C)C)=C(C)N1`, “inactive”.
For `N#C/C(=C(/O)CSc1nnc(Cc2cccs2)n1C1CCCCC1)c1nc2ccccc2[nH]1` the value was 7.08 µM (active); for `COc1ccc(NC(=O)CN(Cc2ccccc2)S(C)(=O)=O)cc1`, “inactive”.
